Tg IFNy HTS: inhibitors of Toxoplasma gondii growth with IFN-gamma. Toxoplasma gondii growth in IFN-gamma-treated host cells; stronger effect = lower value. actives 3.8% (n = 69,000). activity change, negative = inhibition, % (test concentration not listed); in the data active = activity change below about -70%, passing the limit was not always enough;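 also: host cells are HeLa cells infected with Toxoplasma gondii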
* marks the source's active call; other numbers are inactive results. The sample as a whole holds a higher share of hits than the screen did.

What do the screens show for `COc1cc2c(cc1OC)CN(c1nc(SC)nc(Cl)c1-c1ccccc1)CC2`?
Tg IFNy HTS: 245.9

What do the screens show for `CCc1csc(N2[C@H](C#N)[C@H](c3ccccc3-c3ccc(F)cc3)[C@H]2CO)n1`?
Tg IFNy HTS: 26.9

How did Cc1ccc(Nc2nc(C(=O)NC3CCCCC3)nc3ccccc23)cc1 do in these assays?
Tg IFNy HTS: -51.9

Results for C#C[C@]1(O)CCC2C3CCc4cc(OC)ccc4C3CC[C@@]21C (some centres not stated) ?
Tg IFNy HTS: 5.5

Results for COc1cccc(CNc2nc(-c3nnc(-c4cccc(C)c4)o3)nc3ccccc23)c1 ?
Tg IFNy HTS: -92.0*

What do the screens show for `CN(C)/N=N/c1nc[nH]c1C(N)=O`?
Tg IFNy HTS: -83.2*

Results for COc1ccc(CNCCCSc2ncccn2)cc1 ?
Tg IFNy HTS: 19.8

How did CCc1nnc(NC(=O)CSc2ncc(-c3ccccc3)n2CC2CCCO2)s1 (configuration not stated) do in these assays?
Tg IFNy HTS: 7.6

What do the screens show for `O=C(CCCl)NCCc1ccccc1`?
Tg IFNy HTS: 30.5

What do the screens show for `O=C(NCCNc1cccnc1)c1ccc(Cl)s1`?
Tg IFNy HTS: 2.2

What do the screens show for `Cc1ccc(C(=O)CSc2ncn(-c3ccccc3)n2)cc1`?
Tg IFNy HTS: 12.1

Results for C[N+]1(C)[C@@H]2CC(OC(=O)C(O)(c3cccs3)c3cccs3)C[C@H]1[C@@H]1O[C@@H]12 (some centres not stated) ?
Tg IFNy HTS: 15.6

How did Cn1cc(CN2C[C@H]3CCCO[C@H]3[C@H](NS(C)(=O)=O)C2)cn1 do in these assays?
Tg IFNy HTS: -2.4

How did COc1cccc(-c2ccc(C3[C@@H]4CN(S(=O)(=O)Cc5ccccc5)C[C@H]3N4)cc2)c1 (some centres not stated) do in these assays?
Tg IFNy HTS: -81.0*

What do the screens show for `CN1CCN(C(=O)C[C@H]2CC[C@@H]3[C@@H](COc4ccc(NC(=O)c5cccs5)cc4C(=O)N3C)O2)CC1`?
Tg IFNy HTS: 0.3

How did Cn1cc(N2C[C@@H]3CN(Cc4cccs4)C[C@@H]3C2=O)cn1 do in these assays?
Tg IFNy HTS: 20.4

Results for Cc1ccc(-c2nnc(-c3nc(NCc4ccccn4)c4ccccc4n3)o2)cc1 ?
Tg IFNy HTS: -94.1*

What do the screens show for `CC[C@@]1(O)C(=O)OCc2c1cc1n(c2=O)Cc2cc3cc(O)ccc3nc2-1`?
Tg IFNy HTS: -89.6*

Results for CC(C)c1ccc2c(c1)C(N1CCN(CCO)CC1)Cc1ccc(F)cc1S2 (configuration not stated) ?
Tg IFNy HTS: -66.0

What do the screens show for `O=C(c1cccc2cccnc12)N(Cc1ccsc1)CC1CCCO1` (configuration not stated)?
Tg IFNy HTS: 41.7

Results for CCC(c1ccc(F)cc1)N(C)C(=O)CN1C(=O)NC2(CCC(C)CC2)C1=O (configuration not stated) ?
Tg IFNy HTS: -15.8

How did CCOc1ncccc1C(=O)N1CCCC2(CNC(=O)O2)C1 (configuration not stated) do in these assays?
Tg IFNy HTS: 4.7

Results for CC(C)c1cc(C(=O)NCc2ccccc2CN2CCCC2=O)n(C)n1 ?
Tg IFNy HTS: -55.9

Results for COCCN1C(=O)CCc2cc(NS(=O)(=O)c3ccc4c(c3)CCC4)ccc21 ?
Tg IFNy HTS: -63.2

What do the screens show for `O=C(c1ccccc1C1CCNC1)N1CCCN(C2Cc3ccccc3C2)CC1` (configuration not stated)?
Tg IFNy HTS: -1.7

Results for c1ccc(N2CCN(Cn3c4ccccc4c4ccccc43)CC2)cc1 ?
Tg IFNy HTS: 35.8

How did CC1CN(CC(=O)NCc2ccc3c(c2)OCO3)Cc2cc(Cl)ccc2O1 (configuration not stated) do in these assays?
Tg IFNy HTS: 2.9

What do the screens show for `CC(C)N(C)CC1CCC2(COCCN(C(=O)c3cscn3)C2)O1` (configuration not stated)?
Tg IFNy HTS: 57.1

How did COc1ccccc1OCC(=O)n1nc(N)c2c(C(F)(F)F)cc(C)nc21 do in these assays?
Tg IFNy HTS: 32.3

What do the screens show for `COc1ccc(-c2nnc(-c3nc(NCc4cccc(C)c4)c4ccccc4n3)o2)cc1`?
Tg IFNy HTS: -47.8

How did CN(C)CCC1(c2ccc(Cl)cc2)Cc2ccccc2C(=O)O1 (configuration not stated) do in these assays?
Tg IFNy HTS: 14.1

How did COCC1CC2(CCN(C(=O)c3cnoc3)CC2)CN1c1ncccn1 (configuration not stated) do in these assays?
Tg IFNy HTS: -3.4

How did CCN(C(=O)c1cnc(NC)nc1)C1CCN(C)CC1 do in these assays?
Tg IFNy HTS: -0.8

How did COc1ccc(Cn2ccc3ccc(C(=O)NO)cc32)cc1 do in these assays?
Tg IFNy HTS: -0.1

Results for CCc1ccc(CN2CCC3C2CC(=O)N3CCN2CCOCC2)o1 (configuration not stated) ?
Tg IFNy HTS: -48.5

Results for CCC(=O)NCc1ccccc1-c1ccc(OC)cc1C ?
Tg IFNy HTS: 27.5

Results for CN1C[C@@H]2CN(C(=O)CO)C[C@@H]2c2ccccc21 ?
Tg IFNy HTS: 23.7

What do the screens show for `CC(C)c1nnc(NC(=O)C2CC(=O)N(CCc3c[nH]c4ccc(F)cc34)C2)s1` (configuration not stated)?
Tg IFNy HTS: 18.4

What do the screens show for `CCCN(c1ccc(F)cc1)c1nc(C(=O)OCC)nc2ccccc12`?
Tg IFNy HTS: -49.0

Results for Cc1cc(C)n(CC(C)NCc2cccc(-n3cccn3)c2)n1 (configuration not stated) ?
Tg IFNy HTS: 6.9

How did O=C(N[C@@H](CO)[C@H](O)c1ccc([N+](=O)[O-])cc1)C(Cl)Cl do in these assays?
Tg IFNy HTS: -8.0

How did COCCN(C[C@@H]1[C@@H](c2ccccc2)[C@H](CO)N1C(=O)C1CC1)C(C)=O do in these assays?
Tg IFNy HTS: 7.6

How did CCN(CC)CCNC(=O)c1c(C)[nH]c(/C=C2\C(=O)Nc3ccc(F)cc32)c1C do in these assays?
Tg IFNy HTS: -75.0*

Results for Cc1nc(-c2cccs2)sc1NC(=O)Nc1ccc(Cl)cc1 ?
Tg IFNy HTS: 65.0

What do the screens show for `CC(C)COC1C2CCC1N(C(=O)c1ccccn1)C2` (configuration not stated)?
Tg IFNy HTS: -65.9

How did Cc1ccc(S(=O)(=O)Nc2ccc(S(=O)(=O)c3ccc(F)cc3)cc2)cc1 do in these assays?
Tg IFNy HTS: -44.0

What do the screens show for `Cc1c(C(=O)N2CC(C)CC(C)C2)oc2ccc3c(c12)C(=O)CC1(CCCCCC1)O3` (configuration not stated)?
Tg IFNy HTS: -99.3*

Results for COc1ccc(-c2nc(Nc3ccc(OC)cc3OC)c3ccccc3n2)cc1 ?
Tg IFNy HTS: -36.1

What do the screens show for `CCOc1ccc(CCNS(=O)(=O)c2cc3c4c(c2)CCN4C(=O)CC3)cc1OCC`?
Tg IFNy HTS: 39.6

What do the screens show for `COc1cccc(-c2cc(C(=O)Nc3cnn(Cc4cccc(F)c4)c3)on2)c1`?
Tg IFNy HTS: -96.1*

How did CCn1c(CN2CCCC(n3c(=O)oc4ccc(Cl)cc43)C2)nc2ccccc21 (configuration not stated) do in these assays?
Tg IFNy HTS: -86.6*

What do the screens show for `CC(C)NC(=O)C1CCN(C2CCN(C(=O)C3=NNC(=O)CC3)CC2)CC1`?
Tg IFNy HTS: -1.2

What do the screens show for `CCOc1cc(C(=O)N2CCc3c([nH]c4ccccc34)C2c2ccccc2)cc(OCC)c1OCC` (configuration not stated)?
Tg IFNy HTS: -114.8*

How did CN(C)C1CC2(CCN(C(=O)c3cncnc3)C2)C1 (configuration not stated) do in these assays?
Tg IFNy HTS: 32.0

How did COCC(=O)N1C[C@@H]2OCCN(c3ncccn3)[C@H]2C1 do in these assays?
Tg IFNy HTS: 4.9

Results for FC(F)(F)c1sc(-c2nnc(-c3ccc(Cl)cc3Cl)o2)cc1-c1ccccc1 ?
Tg IFNy HTS: 42.3

How did c1ccc(-c2[nH]cnc2-c2cccc(-n3cccn3)c2)cc1 do in these assays?
Tg IFNy HTS: -94.9*

What do the screens show for `COCCN1C(=O)CCc2cc(NS(=O)(=O)c3ccc(C(F)(F)F)cc3)ccc21`?
Tg IFNy HTS: 1.0

Screening results (PubChem BioAssay)
